PubChem BioAssay AID743279 (National Center for Advancing Translational Sciences (NCATS), 2014)
About 17,000 (4.7%) of roughly 360,000 compounds were called active. Inconclusive results (about 5%) are left out. Cut-off read from the data, not from the text of the source: active = activity change below about -50%; inconclusive = mostly about -30% to -49%; inactive = weaker than that. For the sample, actives were picked, then their nearest neighbours and some compounds at random.

experiment: qHTS for Inhibitors of Inflammasome Signaling: IL-1-beta AlphaLISA Primary Screen; settings: THP-1 LPS/ATP IL-1B secretion, 16 h; at 57.5 µM, hits give low values
In short: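 Secreted IL-1B measured by AlphaLISA bead assay after 16 h compound exposure of THP-1 cells; compounds (final up to 57.5 uM) added 1 h before LPS (250 ng/mL) and ATP (1.25 mM) stimulation; lower signal means less secretion.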
% is set by controls: 0 for no effect and ±100 for the full control effect.

Activity change, active:
CCNC(=O)CN(c1ccc(C)cc1)S(=O)(=O)c1ccc(SC)cc1 -55.3%
CC1(C)N=C(N)NC(Nc2ccc(Cl)cc2)=N1 -77.7%
Cc1ccc(-c2c[n+](CC(=O)Nc3ccccc3)c3n2CCC3)cc1 -60.8%
CCOc1c(Br)cc(/C=C2\C(=O)N(CCC#N)N=C2C)cc1OC -62.4%
CN(CC(=O)NC1CCN(Cc2ccccc2)CC1)S(=O)(=O)c1ccc(Cl)s1 -53.7%
CC1(C)O[C@@H]2CC3C4C[C@H](F)C5=CC(=O)C=CC5(C)C4C(O)CC3(C)[C@]2(C(=O)CO)O1 (some centres not stated) -54.9%

Activity change, inactive:
C=CCc1cc(S(=O)(=O)c2ccc(O)c(CC=C)c2)ccc1O 8.87%
COC(=O)C[C@@H]1C=C[C@@H](NS(=O)(=O)c2cccc(OC)c2)[C@@H](CO)O1 -5.98%
CCC1=C(OC(=O)N(CC)CC)N2C(=O)OC(=NCC3CC3)[C@]2(C)[C@H]2C1=CC[C@H]1C(=O)N(CC(=O)OC)C(=O)[C@H]12 25%
COc1cccc(/C=N/Nc2ccc(S(=O)(=O)Nc3ccccc3C(=O)O)cc2[N+](=O)[O-])c1O -5.79%
CC(C)NC(=O)/C(C#N)=C\c1ccc(N(C)C)c(Br)c1 -7.21%
O=C(NCC(=O)N1CCCC(C(F)(F)F)C1)c1ccccc1F (configuration not stated) 6.36%
CCCNC(=O)C1(C)CCN1C(=O)Cc1ccc(-c2ccccc2)cc1 (configuration not stated) -1.04%
CC1(C)CC(CC(=O)O)C(=O)O1 (configuration not stated) -17%
CCC(C)Sc1nc(C)nc2c1c(=O)n(C)c(=O)n2C (configuration not stated) 11.7%
CN(Cc1ccccc1)C(=O)CSc1nc2ccccc2[nH]1 -8.05%
CC(C)C(NC(=O)c1c(F)cccc1F)C(=O)NCc1ccncc1 (configuration not stated) 4.1%
CC(C)CN1CCC1(C)C(=O)Nc1ccc(OC(F)F)cc1 (configuration not stated) 14.2%
CCOC(=O)N1CCN(C(=O)C[C@@H]2C[C@@]3(C(=O)OC)CC(C)(C)CC=C3N(Cc3ccco3)C2=O)CC1 5.52%
COc1ccc(NS(=O)(=O)c2ccc(C)c(C(=O)NCC(c3cccs3)N3CCOCC3)c2)cc1 (configuration not stated) 2.47%
Fc1cccc(Cc2c(-c3cccc(Cl)c3)nc3ccc(Br)cn23)c1 88.1%
CCCc1ccc(C(O)c2ncc(-c3cccc(OC)c3)[nH]2)cc1 (configuration not stated) 26%
CCOc1ccccc1-c1cc(C(=O)N2CCOCC2)c2ccccc2n1 -12%
CCOCCCNC(=S)Nc1ccc2nc(N3CCN(CC)CC3)cc(C)c2c1 46.7%
O=C1NN(c2ccccc2)C(=O)/C1=C/c1ccc(-c2cccc(C(=O)O)c2)o1 -4.59%
CC(=O)C12CC(C)=C(C)CC1CC1C3CCC4=CC(=O)CCC4(C)C3CCC12C (configuration not stated) -14.2%
CC(=O)N[C@H]1[C@H]([C@H](O)[C@H](O)CO)OC(C(=O)O)=C[C@@H]1O 1.96%
